Only some compounds are listed: those with a hit (about 1.8% of all), similar ones and a draw of the others.
Rtt109 Vps75 – inhibitors of Candida albicans Rtt109/Vps75 histone acetyltransferase; Q5AAJ8; inhibition, % at 34.9 µM; purified Rtt109/Vps75, ThioGlo CoA-SH fluorescence, 4 h; AID 540336; 0.16% of 330,000 active;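 active = inhibition of at least 50% in every replicate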
NOD2-RIPK2 inh – blocks binding of human NOD2 to RIPK2; O43353; CHO BLA complementation NOD2-RIPK2, CCF4 ratio; inhibition, % at 4.98 µM; 0.38% of 360,000 active; AID 624267; in the data active = inhibition above about 21%
Target sequence (O43353 whole entry, looked up): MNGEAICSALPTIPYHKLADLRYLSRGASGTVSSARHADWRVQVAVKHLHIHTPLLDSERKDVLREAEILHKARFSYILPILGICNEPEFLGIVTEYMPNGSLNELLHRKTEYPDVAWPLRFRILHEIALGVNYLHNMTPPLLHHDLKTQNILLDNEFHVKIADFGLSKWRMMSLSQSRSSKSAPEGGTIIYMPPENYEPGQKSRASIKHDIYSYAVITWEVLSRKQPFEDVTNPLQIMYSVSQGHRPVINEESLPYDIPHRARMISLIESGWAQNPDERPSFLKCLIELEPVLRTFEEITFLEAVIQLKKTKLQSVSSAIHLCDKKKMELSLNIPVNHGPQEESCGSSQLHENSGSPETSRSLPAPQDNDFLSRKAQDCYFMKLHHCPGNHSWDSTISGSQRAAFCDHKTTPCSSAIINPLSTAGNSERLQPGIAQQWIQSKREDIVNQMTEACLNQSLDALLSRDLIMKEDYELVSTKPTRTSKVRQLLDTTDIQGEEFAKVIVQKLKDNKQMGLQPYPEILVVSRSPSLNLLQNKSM
TLR4-MyD88 BLA – blocks binding of human TLR4 to MyD88; inhibition, % at 8.4 µM; O00206+Q99836; 0.18% of 200,000 active; HeLa CL3-4 TLR4/MyD88 BLA complementation, FRET ratio; in the data active = inhibition above about 25%
HTR2A ag – activates the mouse 5-HT2A serotonin receptor | P35363 | CHO-K1 mHTR2A beta-arrestin complementation, luminescence; percent of 30 µM serotonin response | activation, % at 7.6 µM | 0.66% of 360,000 active | AID 624169;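 active = activation above a run cutoff, the mean activation of all tested compounds plus 3 SD, cut at about 14% in these data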
TLR9-MyD88 block – blocks human TLR9 binding to MyD88; inhibition, % at 4.98 µM; 0.21% of 340,000 active; CHO BLA complementation TLR9-MyD88, CCF4 FRET ratio; AID 504734;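 active = inhibition above the mean over all tested compounds plus 3 SD, cut at about 21% in these data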
LANA-H2B inh – blocks KSHV LANA binding to histone H2A/H2B; 0.6% of 320,000 active; Q9QR71; AID 2629; cell-free LANA-H2A/H2B peptide, fluorescence polarization; inhibition, % (no concentration beside the values); in the data active = inhibition mostly above about 10%, no sharp cut-off; inactive = mostly below about 6.7%
TLR9-MyD88 cf – confirmation of human TLR9-MyD88 binding inhibitors. shares compounds with TLR9-MyD88 block. CHO TLR9/MyD88 BLA complementation, CCF4 FRET ratio. inhibition, % at 4.98 µM. 51% of 680 active. AID 540250;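 active = mean inhibition across three repeats above about 21% taken from the earlier screen, limit read from the data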;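 note: blue over green emission ratio reports constitutive TLR9 MyD88 association via BLA complementation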
BLA counter-1 – non-selective beta-lactamase inhibitors in TLR9-MyD88 counter-screen; shares compounds with TLR9-MyD88 block; CHO-BLA cells, CCF4 FRET ratio, BLA reporter; inhibition, % at 4.98 µM; 7% of 680 active; AID 540251;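 active = mean inhibition above a 50% cutoff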;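 note: counterscreen of TLR9-MyD88 hits on CMV-driven BLA in CHO-K1 cells; higher means less blue over green ratio so more BLA blockade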
TLR9 CHO cytotox – counter-screen for TLR9-MyD88 inhibitors: cytotoxicity in CHO cells; shares compounds with TLR9-MyD88 block; luminescence; inhibition, % at 4.98 µM; 39% of 680 active; in the data active = inhibition above about 11%
NOD2 RIPK2 conf – confirmation of human NOD2-RIPK2 interaction inhibitors. shares compounds with NOD2-RIPK2 inh. CHO cells, NOD2-RIPK2 BLA complementation, CCF4 FRET. inhibition, % at 4.98 µM. 70% of 1,200 active. AID 624370;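 active = mean inhibition across replicates above a set limit taken from the earlier primary screen, cut at about 21% in these data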
BLA counter-2 – hits BLA reporter in NOD2-RIPK2 inhibitor counterscreen; shares compounds with NOD2-RIPK2 inh; CHO BLA reporter, CCF4 FRET ratio; inhibition, % at 4.98 µM; 57% of 1,200 active; AID 624371;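 active = mean inhibition above the low-control mean inhibition plus three low-control SD, cut at about 11% in these data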
Large screens that a line does not name were inactive (follow-up assays come after a bar, where shown).

CCCCC1C(=O)N(c2ccccc2)N(c2ccc(O)cc2)C1=O (stereo unspecified)	NOD2-RIPK2 inh 68, TLR9-MyD88 block 29 (no result: TLR4-MyD88 BLA) | TLR9-MyD88 cf inactive | BLA counter-1 inactive | TLR9 CHO cytotox 82 | NOD2 RIPK2 conf 29 | BLA counter-2 inactive
c1ccc(Nc2nc(N3CCOCC3)nc(N3CCOCC3)n2)cc1	none
CCC(c1nnnn1-c1ccc2c(c1)OCCO2)N1CCN(c2ccc(C(F)(F)F)cc2[N+](=O)[O-])CC1 (stereo unspecified)	none (no result: Rtt109 Vps75, TLR4-MyD88 BLA, TLR9-MyD88 block, LANA-H2B inh)
CC[C@H](C)[C@H]1CNC(=O)C(=O)N1CC1CCN(CC2CCC(C)CC2)CC1 (stereo partly specified)	none (no result: TLR4-MyD88 BLA, LANA-H2B inh)
Cc1cccc(C)c1NC(=O)C(CCc1ccccc1)N1CCC(c2ccccc2)CC1 (stereo unspecified)	none (no result: Rtt109 Vps75, TLR4-MyD88 BLA, TLR9-MyD88 block, LANA-H2B inh)
CCOC(=O)N1CCN(CC(O)COc2ccc(C)c(C)c2)CC1 (stereo unspecified)	none (no result: TLR4-MyD88 BLA)
COc1ccc(Cc2c(C(C)(C)C)nc3c(C)cc(Br)cn23)c(C)c1	none (no result: Rtt109 Vps75, TLR4-MyD88 BLA, TLR9-MyD88 block, LANA-H2B inh)
Cc1ccc(C(=O)Sc2cccccc2=O)cc1	NOD2-RIPK2 inh 35, TLR9-MyD88 block 30 (no result: TLR4-MyD88 BLA) | TLR9-MyD88 cf 21 | BLA counter-1 inactive | TLR9 CHO cytotox 99 | NOD2 RIPK2 conf 48 | BLA counter-2 16
COc1ccc(C2CC(c3ccccc3)=NN2C(=O)CCC(=O)O)cc1 (stereo unspecified)	none (no result: TLR4-MyD88 BLA)
CCN(c1ccccc1)S(=O)(=O)c1ccc(NC(=O)c2nc(S(C)(=O)=O)ncc2Cl)cc1	NOD2-RIPK2 inh 97, TLR9-MyD88 block 61 (no result: TLR4-MyD88 BLA) | TLR9-MyD88 cf 59 | BLA counter-1 inactive | TLR9 CHO cytotox 100 | NOD2 RIPK2 conf 98 | BLA counter-2 49
Nc1[nH]c(C(=O)c2ccccc2)c(-c2ccncc2)c1C(=O)NC1CC1	none (no result: Rtt109 Vps75, TLR4-MyD88 BLA, TLR9-MyD88 block, LANA-H2B inh)
CCOC(=O)c1nc(S(C)(=O)=O)ncc1Cl	NOD2-RIPK2 inh 22, TLR9-MyD88 block 34 | TLR9-MyD88 cf 37 | BLA counter-1 inactive | TLR9 CHO cytotox 43 | NOD2 RIPK2 conf 56 | BLA counter-2 25
O=C(NC1CC1)c1cccc2c1C(=O)c1ccc(N3CCC(Cc4ccccc4)CC3)cc1S2(=O)=O	NOD2-RIPK2 inh 34, TLR9-MyD88 block 32 (no result: TLR4-MyD88 BLA) | TLR9-MyD88 cf inactive | BLA counter-1 inactive | TLR9 CHO cytotox inactive | NOD2 RIPK2 conf 45 | BLA counter-2 50
Cc1nnc(Sc2cc(NCCCO)c([N+](=O)[O-])c3nonc23)s1	Rtt109 Vps75 active, NOD2-RIPK2 inh 41, TLR9-MyD88 block 36 (no result: LANA-H2B inh) | TLR9-MyD88 cf 64 | BLA counter-1 inactive | TLR9 CHO cytotox 99 | NOD2 RIPK2 conf 60 | BLA counter-2 18
COc1ccc(OC)c(NC(=O)c2nc(S(=O)(=O)Cc3ccccc3)ncc2Cl)c1	NOD2-RIPK2 inh 94, TLR9-MyD88 block 57 (no result: TLR4-MyD88 BLA) | TLR9-MyD88 cf 53 | BLA counter-1 inactive | TLR9 CHO cytotox 99 | NOD2 RIPK2 conf 102 | BLA counter-2 49
Cc1cccc(C)c1NC(=O)CNC(=O)C1CC(=O)N(Cc2ccccc2)C1 (stereo unspecified)	none (no result: TLR4-MyD88 BLA, LANA-H2B inh)

Screening data deposited in PubChem BioAssay by several laboratories.
